Inhibition data for 93 molecules are collected here from PubChem BioAssay AID602440 (Sanford-Burnham Center for Chemical Genomics, 2012).

In all, about 360,000 compounds went through this assay and about 2,300 (0.64%) were called active. This is one part of a sample in which actives are shown more often than they occur. Unmarked numbers belong to inactive results. Rule as the data show it: active = inhibition mostly above about 40% (no sharp cut-off); inactive = mostly below about 27%.

The target in this test is Sentrin-specific protease 8 (Homo sapiens) (UniProt Q96LD8). Kind of test: blockers of SENP8 deneddylase activity – biochemical, fluorescence, Nedd8 protein substrate, uHTS, primary screen (AID 602440). Conditions: recombinant SENP8, Nedd8 substrate fluorescence; at 20 µM; hits give high values.
Sentrin-specific protease 8 (Homo sapiens), sequence (Q96LD8 whole entry, looked up): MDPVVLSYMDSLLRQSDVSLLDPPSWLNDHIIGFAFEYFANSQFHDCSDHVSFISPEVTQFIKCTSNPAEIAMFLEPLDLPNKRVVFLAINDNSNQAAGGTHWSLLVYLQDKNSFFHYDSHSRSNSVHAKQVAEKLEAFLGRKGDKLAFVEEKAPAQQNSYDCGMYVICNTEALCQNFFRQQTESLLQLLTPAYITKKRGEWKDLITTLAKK
In the case of `Cc1cc([N+](=O)[O-])c(NC2CCCCC2)c([N+](=O)[O-])c1`, the inhibition was 45.6% (active).
Then `Cc1ccc(NC(=S)N(CCN(C)C)Cc2cccs2)cc1C`, with 19.3%.
Then `CN(CC(=O)NNC(=O)CNC(=O)c1ccccc1Cl)S(=O)(=O)c1ccc(Cl)cc1`, with 10.1%; and `COc1cc(C(=O)NC2CCN(Cc3ccccc3)CC2)cc(Cl)c1OC(C)C`, with 3.3%; and `Cc1nc2ccccc2c(=O)n1-c1ccc(NS(=O)(=O)c2ccc(F)cc2F)cc1`, with 5.4%.
Then `CCOC(=O)C/C(C)=N\Nc1ccc([N+](=O)[O-])cc1[N+](=O)[O-]`, with 23.3%.
On to `O=S(=O)(O)CCN1CCOCC1`, for which the inhibition was 24.3%.
Then `COC(=O)c1ccccc1NC(=O)c1cncc(Br)c1`, with 3.1%; and `Cc1ccc(N=Nc2c(C)[nH]n(-c3ccccc3)c2=O)cc1`, with 35.1% (active).
Next, `Cc1cc(NC(=O)COC(=O)COc2ccc(Cl)cc2C)c([N+](=O)[O-])cc1C`: 7.4%; `CCc1nnc(NC(=O)CSc2nc3ccccc3c(=O)n2CCCOC)s1`: 23.2%.
With `Cc1ccc(S(=O)(=O)N[C@H](CO)C(C)C)cc1`, the inhibition was 11.7%.
Then `CCCCNC(=O)C(C)N(CCN(C)C)C(=O)CCCN1C(=O)NC(c2ccc(Cl)cc2)C(C(=O)OCc2ccccc2)=C1C` (stereo not drawn), with 12.8%.
Next, `Cc1ccccc1NCC(=O)N/N=C\c1ccc([N+](=O)[O-])s1`: 45.1% (active); `COC(=O)CN1C(=O)C(C)(C)Oc2ccc(C(=O)Nc3cccc(OC)c3)cc21`: 1.3%.
Then `O=C1c2ccccc2-c2ccccc2NC1O` (stereo not drawn), with 14.1%; and `COc1ccc(/C=C2/C(=O)N(c3ccccc3)N=C2C)c(OC)c1`, with 53.8% (active).
Consider `COCC1CCCN(Cc2cn[nH]c2-c2cc3ccccc3o2)C1` (stereo not drawn), for which the inhibition is 9.9%.
Then `CC(C)[C@H](NC(=O)N1c2ccccc2NC(=O)[C@@H]1C(C)C)C(=O)N[C@H](C(=O)O)c1ccccc1`, with 37%; and `CCNc1nc(N)nc(Oc2ccc(OCC)nn2)n1`, with 6.3%; and `O=C(CN(C(=O)c1nsc(Cl)c1Cl)c1cccc(F)c1)NC1CCCC1`, with 4.4%.
For `CN=C1SC(CC(=O)Nc2ccc(C(=O)O)cc2)C(=O)N1C` (stereo not drawn), the inhibition was 16.1%.
Take `CCOC(=O)CNC(=O)CN1C(=O)CCSc2ccccc21`: the inhibition is 16.5%.
As to `Cc1c(C(=O)N(Cc2ccccc2)Cc2cccnc2)cnn1-c1ccc(F)cc1`, the inhibition was 7.4%.
Turning to `Cc1ccc(S(=O)(=O)NC(=O)COc2ccccc2C)cc1`, the inhibition was 12.8%.
Then `CCOCCCn1c(NN)nc2ccccc2c1=O`, with 34% (active).
As to `COc1ccc(C(=O)Oc2ccc(-c3nnco3)cc2)cc1S(=O)(=O)N1CCOCC1`, the inhibition is 20.2%.
Then `O=[N+]([O-])c1ncc(Br)cc1Nc1ccccc1`, with 22.6%.
Next, `COc1cccc(CCNC(=O)COc2cccc3c2OC(C)(C)C3)c1`: 20.6%; `COc1ccc(CCNC(=O)CN(c2ccccc2)S(C)(=O)=O)cc1`: 13.5%.
Regarding `Cc1ccc(S(=O)(=O)N2CCN(CC(=O)N/N=C/c3ccc(Br)s3)CC2)cc1`, the inhibition was 6%.
In the case of `CCc1cccc(C)c1NC(=O)COC(=O)CC1CCCC1`, the inhibition was 40.9% (active).
With `COc1ccc(-c2[nH][nH]c(=O)c2NC(=O)c2ccc([N+](=O)[O-])cc2)cc1`, the inhibition is 60.2% (active).
Next, `Nc1ncnc2c1ncn2[C@@H]1O[C@H](CNC(=O)[C@H](N)Cc2cccnc2)[C@@H](O)[C@H]1O`: 6.7%; `NC(=O)c1ccc(N2CCOCC2)nc1`: 10.6%.
Consider `CCCCN1CC(N2CCN(Cc3cccc(C)c3)CC2)CS1(=O)=O` (stereo not drawn), for which the inhibition is 12.1%.
Next, `CCN(CC)C(=O)CCC(=O)Nc1ccc(C(=O)OC)cc1`: 51.9% (active); `Cc1c(NC(=O)Nc2cccc([N+](=O)[O-])c2)c(=O)n(-c2ccccc2)n1C`: 9.3%.
As for `O=c1ccn([C@@H]2O[C@H](CNS(=O)(=O)c3cc4ccccc4s3)[C@@H](O)[C@H]2O)c(=O)[nH]1`, the inhibition was 7.7%.
Next, `CC(C)CN1CCC1(C)C(=O)Nc1ccc(OC(F)F)cc1` (stereo not drawn): 5.2%.
Next, `CCOC(=O)c1ccc(N2C(=O)CC(N(C)Cc3ccccc3)C2=O)cc1` (stereo not drawn): 46.8% (active); `CCCNC(=O)CCn1cc(-c2ccc(OC)cc2)nc1CCN`: -0.4%; `N#CC1(C#N)C(C(=O)C23CC4CC(CC(C4)C2)C3)C12CCOCC2` (stereo not drawn): 2.5%.
Next, `CN(Cc1ccccc1)C(=O)CCNC(=O)Cn1cnc2ccccc2c1=O`: 16.4%.
With `CCCOc1cccc(C(=O)Nc2ccccc2C(=O)N2CCN(C)CC2)c1`, the inhibition was 4.7%.
On to `Cc1ccc(C(=O)Nc2c(-c3ccccc3)[nH][nH]c2=O)cc1`, for which the inhibition is 12.1%.
Next, `COC(=O)c1ccc(S(=O)(=O)N(CCO)Cc2ccccc2)n1C`: 21.1%; `COc1cccc2c1C(=O)c1c(O)c3c(c(O)c1C2=O)CC(O)(C(C)=NNC(=O)c1ccc(Cl)c(Cl)c1)CC3OC1CC(N)C(O)C(C)O1` (stereo not drawn): 46.6% (active); `O=C(NCCNc1ccccc1[N+](=O)[O-])c1ccccc1F`: 19.2%.
Then `CCOC(=O)C1CCCN(C(=O)c2ccc(N(C)C)cc2)CC1` (stereo not drawn), with 18.8%; and `O=C(CCNS(=O)(=O)c1ccccc1)NCCSc1ccc(Br)cc1`, with 9%.
For the molecule `O=C(CCNC(=O)c1ccc(Br)cc1)NCC(c1ccco1)N1CCCCC1` (stereo not drawn), the inhibition is 10.5%.
As to `CS(=O)(=O)N1CCN(c2ccc(C(=O)NC3C4CC5CC(C4)CC3C5)cc2[N+](=O)[O-])CC1` (stereo not drawn), the inhibition was 13.8%.
Then `N#Cc1ccc(C(C(=O)NCc2ccccc2)n2c(=O)c(-c3ccco3)nc3ccccc32)cc1` (stereo not drawn), with -432%; and `O=C(c1ccccc1)N1CCN(c2ccc([N+](=O)[O-])c(NCc3ccco3)c2)CC1`, with 41.8% (active).
As for `COc1cccc(-c2nn(-c3ccccc3)cc2/C=C(\C#N)C(=O)NCCCn2ccnc2)c1`, the inhibition was -266%.
Then `CC(C)(C)CN1CCNC(=O)C1CC(=O)NC1Cc2ccccc2C1` (stereo not drawn), with -47.4%.
Next, `CN(C)c1ccc(/C=C/C(=O)c2ccc(O)cc2)cc1[N+](=O)[O-]`: 47.5% (active); `CCOCCCn1c(SCC(=O)Nc2cc(OC)ccc2OC)nc2ccccc2c1=O`: -19.4%; `O=C(c1ccc(S(=O)(=O)NCc2ccco2)cc1)N1CCN(c2ccccc2)CC1`: 17.9%.
As to `COCCNc1nc(-n2nc(C)cc2C)nc2sc3c(c12)CCCC3`, the inhibition is -415%.
Then `CCCN=C1NC(=O)C(CC(=O)NCCc2ccc(OC)c(OC)c2)S1` (stereo not drawn), with 16.5%.
Next, `CCN=C1SC(CC(=O)Nc2ccc(C)cc2)C(=O)N1CC` (stereo not drawn): 40.5% (active); `Cc1cc(C)nc(N/N=C/c2ccc([N+](=O)[O-])o2)n1`: 45.8% (active); `Cn1c2ccccc2n2c(=O)c(=O)n(CC(=O)c3ccc(F)cc3)nc12`: -7.8%.
On to `CN1C2CCC1CC(NC(=O)c1ccc([N+](=O)[O-])cc1)C2` (stereo not drawn), for which the inhibition is 17.8%.
With `CCOc1cc(NC(=O)c2ccccc2C(=O)O)c(OCC)cc1NC(=O)c1ccccc1F`, the inhibition was 50.6% (active).
Then `O=C(NCc1ccccc1Cl)NC(=O)c1csc([N+](=O)[O-])c1`, with 6.1%.
Then `CN(C)CCCn1c(SCCN2C(=O)c3ccccc3C2=O)nc2ccccc2c1=O`, with 2.7%; and `CC(=O)NC(CC(=O)Nc1nccs1)c1ccccc1` (stereo not drawn), with 20.4%; and `O=C(NC1CCN(S(=O)(=O)c2ccc(F)cc2)CC1)c1ccccc1`, with 15.3%.
Next, `CNC(=O)COc1ccc(S(=O)(=O)Nc2ccccc2)cc1`: 3.4%; `O=C(OCC(=O)N1CCN(c2ccccc2)CC1)c1ccc([N+](=O)[O-])s1`: 42.9% (active).
For the molecule `Cn1c2c(c(=O)n(C)c1=O)C(c1cccc([N+](=O)[O-])c1)Nc1ccccc1O2` (stereo not drawn), the inhibition is 22.9%.
Regarding `CN(CCc1ccccn1)C(=O)CCC1CCCN(Cc2ccccc2OC(F)F)C1` (stereo not drawn), the inhibition was 29.2%.
Consider `CC(C)C[C@H](NC(=O)N1CC(=O)Nc2ccccc21)C(=O)N[C@H](Cc1ccccc1)C(=O)O`, for which the inhibition was 28.1%.
Regarding `Oc1ccc(N=Cc2sc3ccccc3c2Cl)cc1`, the inhibition was 87.5% (active).
Then `COc1ccc(NC(=O)CN(C)C(=O)c2ccc(NC3CC3)c([N+](=O)[O-])c2)cc1`, with 33.7%; and `Cc1cc(NS(=O)(=O)c2ccccc2)no1`, with 11.5%; and `CCOC(=O)c1ccc(COC(=O)CCc2nc(-c3ccccc3)c(-c3ccccc3)o2)cc1`, with -13.2%.
Then `O=C1NNC(c2ccccc2)=N/C1=C\c1ccc(Cl)cc1`, with 64% (active); and `O=C(CCN1CCCCC1)Nc1ccc(F)c(F)c1`, with 19.3%; and `CN(C)C(=O)c1cccc(-c2cnc3c(NC=O)cc(-c4ccc(C(=O)N5CCOCC5)cc4)cn23)c1`, with -177%.
Then `O=C(NCCCc1ccccc1)C1CCC(CNc2c(N3CCCCC3)c(=O)c2=O)CC1` (stereo not drawn), with 23.4%.
`Cc1[nH][nH]c(=O)c1C(c1ccc(-c2ccc(Cl)cc2)o1)c1c(C)[nH][nH]c1=O`: the inhibition is 63.5% (active).
Then `O=S1(=O)CCN2C(=N1)SC1=C2CCN(Cc2ccccc2)C1`, with 21.1%; and `C/C=C/C=C/C(=O)O`, with 11.5%; and `CN(C)c1nc(N)nc(Cn2nnc(-c3ccc(C(F)(F)F)cc3)n2)n1`, with 17.2%.
Take `CCN1C(=O)C(CC(=O)Nc2cc(C)ccc2C)SC1=Nc1ccc(S(N)(=O)=O)cc1` (stereo not drawn): the inhibition is 13.6%.
Next, `Cc1cc([N+](=O)[O-])ccc1NCc1cccc([N+](=O)[O-])c1`: 29.2%.
As for `CC(C)Cc1nnc(NC(=O)CCc2ccccc2)s1`, the inhibition is 2.2%.
Next, `CN(C(=O)c1cccc(NC(=O)Cc2ccc([N+](=O)[O-])cc2)c1)C1CCC1`: 19.5%; `CC(C)Cc1nnc(NC(=O)CCC(=O)Nc2ccc3cn[nH]c3c2)s1`: 42.9% (active).

The term inhibition denotes the change of the read-out against control, counted positive when it falls.
